Compound activity (PubChem BioAssay)
This excerpt belongs to a sample that is enriched for hits.
FBPA Giardia inh = blocks Giardia fructose-bisphosphate aldolase activity. A8B2U2. purified Giardia FBPA. Potency, µM (titrated, usually from 59.6 µM), hits mostly inhibitors. 0.71% of 290,000 active. AID 2451; also: nearly all actives have a fitted effect of over 55% in size
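Giardia FBPA (40 nM reagent) was preincubated 10 min at RT with compound (up to 57.5 uM final), then substrate plus GAPDH/TPI/NAD/arsenate coupling system with diaphorase/resazurin was added; resorufin fluorescence (525/598 nm) was read after 20 min.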
LmPK inh = LmPK (Leishmania mexicana) enzyme inhibition; Potency, µM (titrated, usually from 57.5 µM), most hits filed as inhibitors; purified LmPK, Kinase-Glo ATP luminescence, 1 h; Q27686; 0.37% of 290,000 active; AID 1721
Target sequence (Q27686 whole entry, looked up): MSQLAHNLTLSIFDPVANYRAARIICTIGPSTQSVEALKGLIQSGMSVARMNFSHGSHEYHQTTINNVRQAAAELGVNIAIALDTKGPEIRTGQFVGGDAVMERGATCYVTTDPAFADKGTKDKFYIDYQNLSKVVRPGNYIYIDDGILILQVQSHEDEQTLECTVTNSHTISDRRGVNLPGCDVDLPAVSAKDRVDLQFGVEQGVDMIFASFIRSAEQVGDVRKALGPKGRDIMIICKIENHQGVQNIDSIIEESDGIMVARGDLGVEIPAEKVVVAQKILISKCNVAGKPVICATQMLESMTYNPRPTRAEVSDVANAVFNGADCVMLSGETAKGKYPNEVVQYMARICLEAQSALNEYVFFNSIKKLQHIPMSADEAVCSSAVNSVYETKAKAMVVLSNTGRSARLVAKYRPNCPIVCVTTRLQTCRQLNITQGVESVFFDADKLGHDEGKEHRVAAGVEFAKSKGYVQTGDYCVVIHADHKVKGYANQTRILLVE
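In 50 mM imidazole pH 7.2 with 7 mM MgCl2, LmPK (0.1 nM) turned over PEP (0.5 mM) and ADP (0.1 mM) for 1 h at room temperature. Luciferase read-out of ATP.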
RE007 growth inh = less growth of the S. pombe RE007 Vpr strain | S. pombe RE007 Vpr strain, BacTiter-Glo ATP luminescence, 24 h | Potency, µM (top dose mostly 92.2 µM), most hits filed as inhibitors | 0.21% of 360,000 active | AID 651644; active = well fitted falling curve with a large enough effect; inconclusive = small, poorly fitted or top-dose-only effect; inactive = no such curve, though single readings can be large or run the other way; also: nearly all actives have a fitted effect of over 50% in size
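Fission yeast RE007 carrying one integrated HIV-1 vpr copy, seeded at OD 0.01 in PMG+AL medium with 23 nL pinned compound. Grown 24 h at 30 degrees; viability read by BacTiter-Glo luminescence after 5 min.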
Tb PYK inh = inhibitors of Trypanosoma brucei pyruvate kinase. TbPYK enzyme, Kinase-Glo Plus ATP luminescence, 45 min. Potency, µM (doses to about 76.8 µM), actives largely listed as inhibitors. 0.12% of 410,000 active. AID 624173; also: nearly all actives have a fitted effect of over 50% in size
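Screened from lowest to highest concentration, compounds were pinned into TbPYK/substrate mixtures, and ADP (130 uM final) was added. Plates sat at room temperature for 45 min prior to Kinase-Glo Plus detection by luminescence.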
Shiga inhibitor = inhibitors of Shiga toxin in Vero cells; Vero cells, Shiga toxin protein synthesis inhibition reporter; inhibition, % at 38.7 µM; 9.2% of 290,000 active; in the data active = inhibition mostly above about 28%, no sharp cut-off; inactive = mostly below about 43%
CHX counter = counter-screen hit for Shiga toxin inhibitors, cycloheximide | cell reporter, cycloheximide protein synthesis inhibition counterscreen | max response, % | 12% of 300,000 active | AID 2314; in the data active = max response mostly above about 13%, no sharp cut-off; inactive = mostly below about 14%; also: read at 38.3 µM for the half of the compounds with a filed dose
Numbers stand for hits. Unless noted, calls follow the shape of the dose curve; as a rule, active = well fitted curve in the direction sought with a large enough effect; inconclusive = small, poorly fitted or top-dose-only effect, or another doubt; inactive = no such curve, though single readings can be large; an effect the other way counts as inactive or inconclusive.

Screening O=C(Cc1nc2ccccc2[nH]1)N/N=C/c1ccccc1 returned FBPA Giardia inh inactive, LmPK inh inactive, RE007 growth inh inactive, Tb PYK inh inactive, Shiga inhibitor inactive and CHX counter inactive.
For c1cncc(-c2nc(-c3ccc4c(c3)OCO4)cs2)c1 the results were FBPA Giardia inh inactive, LmPK inh inactive, RE007 growth inh inactive, Tb PYK inh inactive, Shiga inhibitor 85.3 and CHX counter 28.1.
Cc1ccc2nc(-c3cccc(NC(=O)c4ccco4)c3)[nH]c2c1 was read as FBPA Giardia inh inactive, LmPK inh inconclusive, RE007 growth inh inactive, Tb PYK inh inactive, Shiga inhibitor 43 and CHX counter 50.
Screening CCOc1cc(-c2nc3c(c(CC)nn3-c3ccccc3)c3cc(OC)c(OC)cc23)ccc1O returned Tb PYK inh inactive.
Screening COc1ccccc1NC(=O)COC(=O)C1CC2C=CC1C2 (stereo not drawn) returned FBPA Giardia inh inactive, LmPK inh inactive, RE007 growth inh inactive, Tb PYK inh inactive, Shiga inhibitor inactive and CHX counter 15.4.
For C/C(=N\NC(=O)c1csc2ccccc12)c1ccc(O)cc1 the results were FBPA Giardia inh inactive, LmPK inh inactive, RE007 growth inh inactive, Tb PYK inh inactive, Shiga inhibitor inactive and CHX counter 17.7.
`CC(=O)N1CCN(C(=O)c2ccc3oc(CCCc4ccccc4)nc3c2)CC1` gave FBPA Giardia inh inactive, LmPK inh inactive, RE007 growth inh inactive, Tb PYK inh inactive, Shiga inhibitor inactive and CHX counter 35.
Screening COc1ccc(C(=O)C2CCCN(Cc3ccc4nonc4c3)C2)c(OC)c1 (stereo not drawn) returned FBPA Giardia inh inactive, LmPK inh inactive, RE007 growth inh inactive, Tb PYK inh inactive, Shiga inhibitor inactive and CHX counter inactive.
O=C(NC(=S)Nc1ccc(-c2ccccc2)cc1)c1ccccc1 was read as RE007 growth inh inconclusive and Tb PYK inh inactive.
COC(=O)C(CC(=O)c1ccc(C)cc1)n1nc(C)cc1C (stereo not drawn) was read as FBPA Giardia inh inactive, LmPK inh inactive, RE007 growth inh inactive, Tb PYK inh inactive, Shiga inhibitor inactive and CHX counter inactive.
CCOc1ccc(OCc2ccc(C(=O)Nc3cccnc3)o2)cc1 was read as LmPK inh inactive, RE007 growth inh inactive, Tb PYK inh inactive, Shiga inhibitor 158 and CHX counter 31.
`Cc1ccccc1NC(=O)COC(=O)C1(C)CC1(Cl)Cl` (stereo not drawn) gave FBPA Giardia inh inactive, LmPK inh inactive, RE007 growth inh inactive, Tb PYK inh inactive, Shiga inhibitor inactive and CHX counter inactive.
For NNC(=O)c1ccc(Cn2cc(Br)c(N)n2)cc1 the results were FBPA Giardia inh inactive, LmPK inh inactive, RE007 growth inh inactive, Tb PYK inh inactive, Shiga inhibitor inactive and CHX counter 12.
For Nc1nnc(-c2ccncc2)s1 the results were FBPA Giardia inh inactive, LmPK inh inactive, RE007 growth inh inactive, Tb PYK inh inactive, Shiga inhibitor inactive and CHX counter inactive.
For COc1ccc(Cc2nc3ccc(C(=O)NCCc4ccc(OC)c(OC)c4)cc3o2)cc1 the results were Tb PYK inh inactive.
O=C(NN1CCOCC1)c1cc(-c2ccc(Br)s2)nc2ccccc12 was read as FBPA Giardia inh inactive, LmPK inh inactive, RE007 growth inh inactive, Tb PYK inh inactive, Shiga inhibitor inactive and CHX counter inactive.
For COc1ccc(CCN2CC(C(=O)NCCc3ccccc3)CC2=O)cc1OC (stereo not drawn) the results were FBPA Giardia inh inactive, LmPK inh inactive, RE007 growth inh inactive, Tb PYK inh inactive, Shiga inhibitor 172 and CHX counter 36.
c1ccc(Nc2nc(-c3cccs3)cs2)nc1 was read as FBPA Giardia inh inactive, LmPK inh inconclusive, RE007 growth inh inconclusive, Tb PYK inh inactive, Shiga inhibitor 88 and CHX counter 33.
Screening O=C(NCCc1ccc(F)cc1)Nc1ccccc1 returned FBPA Giardia inh inactive, LmPK inh inactive, RE007 growth inh inactive, Tb PYK inh inactive, Shiga inhibitor 31 and CHX counter 30.
`CCCN1CC(CSC)C[C@H]2c3cccc4[nH]cc(c34)C[C@H]21` (stereo partly drawn) gave FBPA Giardia inh inactive.
Cc1ccc(/C=N/Nc2ccccn2)s1 was read as FBPA Giardia inh inactive, LmPK inh inactive, RE007 growth inh inactive, Tb PYK inh inactive, Shiga inhibitor 102.2 and CHX counter 39.9.
Screening COCCCNC1=C(Cl)C(=O)c2ccccc2C1=O returned FBPA Giardia inh inactive, LmPK inh inactive, RE007 growth inh inconclusive, Tb PYK inh inactive, Shiga inhibitor 49 and CHX counter 33.
OC(C#CCN1CCOCC1)c1cccs1 (stereo not drawn) was read as FBPA Giardia inh inactive, LmPK inh inactive, RE007 growth inh inactive, Tb PYK inh inactive, Shiga inhibitor inactive and CHX counter 37.
For C#CCNC(=O)c1cc(-c2ccccc2)sc1N the results were RE007 growth inh inactive.
For O=C(O)CCc1ccc(-c2ccc(Cl)cc2)o1 the results were FBPA Giardia inh inactive, LmPK inh inactive, RE007 growth inh inactive, Tb PYK inh inconclusive, Shiga inhibitor inactive and CHX counter inactive.
Screening Cc1nnc(SCc2ccc(CSc3nnc(C)c(=O)[nH]3)cc2)[nH]c1=O returned FBPA Giardia inh inactive, LmPK inh inactive, RE007 growth inh inactive, Tb PYK inh inactive, Shiga inhibitor inactive and CHX counter inactive.
Screening CCOC(=O)C1CCC(CN(Cc2ccc(OC)cc2)S(=O)(=O)c2ccc(F)c(C(=O)Nc3c(C)cccc3C)c2)CC1 (stereo not drawn) returned Tb PYK inh inactive.
For CCOc1ccc(CCNC(=O)C2CC(=O)N(CCc3ccccc3)C2)cc1OCC (stereo not drawn) the results were FBPA Giardia inh inactive, LmPK inh inactive, RE007 growth inh inactive, Tb PYK inh inactive, Shiga inhibitor inactive and CHX counter inactive.
`Cc1cc(=O)oc2cc(OCC(=O)NC3CCCCC3)ccc12` gave LmPK inh inactive, RE007 growth inh inactive, Tb PYK inh inactive, Shiga inhibitor inactive and CHX counter 22.
Nn1c(SCC(=O)NC2CCS(=O)(=O)C2)nc2scc(-c3ccccc3)c2c1=O (stereo not drawn) was read as RE007 growth inh inactive and Tb PYK inh inactive.
O=C1C2C3C=CC(CC3)C2C(=O)N1/N=C/c1c[nH]c2ccccc12 (stereo not drawn) was read as FBPA Giardia inh inactive, LmPK inh inactive, RE007 growth inh inactive, Tb PYK inh inactive, Shiga inhibitor 124.9 and CHX counter 51.9.
Screening COc1ccc2[nH]cc(CCNc3cc(-c4cccc(C#N)c4)ncn3)c2c1 returned FBPA Giardia inh inactive.
CCC(=O)Nc1ccc(Br)cn1 was read as FBPA Giardia inh inactive, LmPK inh inactive, RE007 growth inh inactive, Tb PYK inh inactive, Shiga inhibitor inactive and CHX counter inactive.
CCC(=O)Nc1nnc(SCc2ccccc2F)s1 was read as FBPA Giardia inh inactive, LmPK inh inactive, RE007 growth inh inactive, Tb PYK inh inactive, Shiga inhibitor 78.8 and CHX counter inactive.
Cc1c(Nc2nc(-c3cccc([N+](=O)[O-])c3)cs2)c(=O)n(-c2ccccc2)n1C was read as FBPA Giardia inh inactive, LmPK inh inactive, RE007 growth inh inactive, Tb PYK inh inactive, Shiga inhibitor inactive and CHX counter inactive.
